Results as given in PubChem BioAssay (Tox21).
Several values for one entry are separate records, joined by “and”; a condition that tells them apart may be missing. Identical values can stand only once. Some structures have more than one record in an assay (separate samples or runs), and their calls can disagree. Activity calls are given as the source filed them. Unless noted, calls follow the shape of the dose curve; as a rule, active = well fitted curve in the direction sought with a large enough effect in the repeat runs; inconclusive = weak or mixed curves; inactive = no such curve, though single readings can be large; an effect the other way counts as inactive or inconclusive.

Assays:
[1] = qHTS assay to identify small molecule antagonists of the thyroid receptor (TR) signaling pathway - cell viability counter screen (AID 743064); details: GH3.TRE-Luc viability, CellTiter-Fluor, 24 h; series mostly up to 70.3 µM; also: nearly all actives have a fitted effect of over 50% in size; also: potency is read from the fitted curve at half-maximal effect
How it was run: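 Viability of T3-stimulated (1 nM final) GH3.TRE-Luc cells is measured by CellTiter-Fluor fluorescence after 23.5 h compound exposure at 37 °C plus 30 min reagent incubation.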

[2] = qHTS assay to identify small molecule antagonists of the thyroid receptor (TR) signaling pathway (AID 743065); details: GH3.TRE-Luc, T3-stimulated luciferase inhibition, 23.5 h; series mostly up to 70.3 µM; also: nearly all actives have a fitted effect of over 55% in size; also: potency is read from the fitted curve at half-maximal effect
How it was run: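 Antagonism measured as loss of luciferase signal in GH3 cells stably carrying a TRE-luciferase reporter, co-treated with compound and T3 (1 nM final) for 23.5 h at 37 C. Viability was read in the same well by CellTiter-Fluor.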

[3] = tested on: thyroid hormone receptor (rat, GH3 cells); test: qHTS assay to identify small molecule agonists of the thyroid receptor (TR) signaling pathway (AID 743066; calls by dose curve); details: GH3.TRE-Luc cells, TR agonist luciferase, 24 h; series mostly up to 83.9 µM
[4] = biological target: Estrogen receptor (Homo sapiens) (UniProt P03372); test: qHTS assay to identify small molecule antagonists of the estrogen receptor alpha (ER-alpha) signaling pathway (AID 743069; active = well fitted curve in the direction sought with a large enough effect in the signal ratio in the repeat runs, not every such curve was filed as active; inconclusive = weak or mixed curves, or effect the other way; inactive = no such curve, though single readings can be large or run the other way; the % refers to the signal ratio; also: potency is read from the fitted curve at half-maximal effect); details: HEK293 ER-alpha-UAS-bla, beta-lactamase ratio, antagonist mode; series mostly up to 69.4 µM
Sequence of Estrogen receptor (Homo sapiens) (P03372 whole entry, looked up): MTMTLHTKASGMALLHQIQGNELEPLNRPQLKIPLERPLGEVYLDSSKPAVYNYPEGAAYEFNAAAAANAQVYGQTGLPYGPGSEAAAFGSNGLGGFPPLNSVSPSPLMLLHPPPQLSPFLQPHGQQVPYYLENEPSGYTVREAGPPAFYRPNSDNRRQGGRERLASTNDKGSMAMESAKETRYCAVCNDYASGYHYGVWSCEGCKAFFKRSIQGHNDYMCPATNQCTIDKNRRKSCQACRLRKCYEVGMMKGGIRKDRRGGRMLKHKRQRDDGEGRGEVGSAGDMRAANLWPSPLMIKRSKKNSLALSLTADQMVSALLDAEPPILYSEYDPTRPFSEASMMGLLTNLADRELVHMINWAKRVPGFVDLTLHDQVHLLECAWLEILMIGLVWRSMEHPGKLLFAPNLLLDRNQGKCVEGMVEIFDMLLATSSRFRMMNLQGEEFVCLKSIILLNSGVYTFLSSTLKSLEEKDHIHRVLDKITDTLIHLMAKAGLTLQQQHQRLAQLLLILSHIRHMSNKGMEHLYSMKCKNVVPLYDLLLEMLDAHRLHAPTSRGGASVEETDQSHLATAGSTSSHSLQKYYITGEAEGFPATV
How it was run: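 Compound effects are measured against 17beta-estradiol stimulation in HEK293 cells with a UAS-controlled beta-lactamase reporter for ER-alpha. Exposure lasts 18 hr at 37C; LiveBLAzer B/G FRET substrate follows for 2 hr at room temperature.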

[5] = qHTS assay to identify small molecule antagonists of the estrogen receptor alpha (ER-alpha) signaling pathway - cell viability counter screen (AID 743074; calls by dose curve;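 also: HEK293 cells carrying ER-alpha-UAS-bla reporter stimulated with 17beta-estradiol; nearly all actives have a fitted effect of over 45% in size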); details: ERalpha-bla HEK293 viability, CellTiter-Glo luminescence, 18 h; series mostly up to 69.4 µM
[6] = biological target: Estrogen receptor (Homo sapiens) (UniProt P03372); test: qHTS assay to identify small molecule agonists of the estrogen receptor alpha (ER-alpha) signaling pathway (AID 743075; calls by dose curve; also: potency is read from the fitted curve at half-maximal effect); details: HEK293 ER-alpha-UAS-bla, beta-lactamase FRET ratio, 18 h; series mostly up to 70.1 µM
[7] = biological target: Estrogen receptor (Homo sapiens) (UniProt P03372); test: qHTS assay to identify small molecule agonists of the estrogen receptor alpha (ER-alpha) signaling pathway using the BG1 cell line (AID 743079); details: BG1Luc4E2 cells, ERE-luciferase agonist, 22 h; series mostly up to 70.3 µM; also: nearly all actives have a fitted effect of over 20% in size; also: potency is read from the fitted curve at half-maximal effect
[8] = qHTS assay to identify small molecule antagonists of the estrogen receptor alpha (ER-alpha) signaling pathway using the BG1 cell line (AID 743080; calls by dose curve;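 also: BG1 cells stimulated with 17beta-estradiol alongside compound; nearly all actives have a fitted effect of over 25% in size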; also: potency is read from the fitted curve at half-maximal effect); details: BG1Luc4E2 ERE-luciferase antagonist mode, luminescence; series mostly up to 70.3 µM
How it was run: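 Quantitative HTS on the Tox21 10K library: BG1 cells with endogenous ER-alpha and ERE-luciferase reporter, 17beta-estradiol stimulation, 21.5 h compound exposure, luminescence endpoint with parallel fluorescence cytotoxicity counter-read.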

[9] = qHTS assay to identify small molecule antagonists of the estrogen receptor alpha (ER-alpha) signaling pathway using the BG1 cell line - cell viability counter screen (AID 743081); details: BG1Luc4E2 viability, CellTiter-Fluor, 22 h; series mostly up to 70.3 µM;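 also: compound given together with 17beta-estradiol as the ER stimulus; nearly all actives have a fitted effect of over 45% in size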; also: potency is read from the fitted curve at half-maximal effect
Aromatase (Homo sapiens) = Aromatase (Homo sapiens) (UniProt P11511); test: qHTS assay to identify aromatase inhibitors (AID 743083); details: MCF-7 aro ERE, testosterone-driven ERE luciferase, 24 h; series mostly up to 70.3 µM; also: nearly all actives have a fitted effect of over 55% in size; also: potency is read from the fitted curve at half-maximal effect
Sequence of Aromatase (Homo sapiens) (P11511 whole entry, looked up): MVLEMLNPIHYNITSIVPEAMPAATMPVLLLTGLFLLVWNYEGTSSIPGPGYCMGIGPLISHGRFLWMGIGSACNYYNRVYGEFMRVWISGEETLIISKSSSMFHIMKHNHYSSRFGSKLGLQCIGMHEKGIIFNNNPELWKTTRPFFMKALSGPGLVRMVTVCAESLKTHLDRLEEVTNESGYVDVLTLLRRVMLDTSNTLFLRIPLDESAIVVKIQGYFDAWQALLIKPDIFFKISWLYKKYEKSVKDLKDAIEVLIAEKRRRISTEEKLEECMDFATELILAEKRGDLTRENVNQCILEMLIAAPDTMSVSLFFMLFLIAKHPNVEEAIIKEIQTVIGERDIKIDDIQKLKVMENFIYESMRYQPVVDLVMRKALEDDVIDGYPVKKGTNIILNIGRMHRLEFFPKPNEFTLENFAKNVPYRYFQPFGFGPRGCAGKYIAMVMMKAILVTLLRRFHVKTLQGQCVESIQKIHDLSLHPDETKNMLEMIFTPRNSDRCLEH

[10] = qHTS assay to identify aromatase inhibitors - cell viability counter screen (AID 743084); details: MCF-7 aro ERE viability, CellTiter-Fluor, 24 h; series mostly up to 70.3 µM;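 also: cells stimulated with testosterone during compound exposure; nearly all actives have a fitted effect of over 55% in size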; also: potency is read from the fitted curve at half-maximal effect
[11] = qHTS assay to identify small molecule that activate the aryl hydrocarbon receptor (AhR) signaling pathway - cell viability counter screen (AID 743086); details: HepG2-AhR-luc viability, CellTiter-Fluor, 24 h; series mostly up to 70.3 µM; also: nearly all actives have a fitted effect of over 45% in size; also: potency is read from the fitted curve at half-maximal effect
How it was run: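 Cytotoxicity counter screen: CellTiter-Fluor signal (30 min, 37 C) in 4000 HepG2 cells/well carrying the DRE-luciferase reporter, following 24 h compound exposure at 37 C.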

[12] = qHTS assay to identify small molecule antagonists of the peroxisome proliferator-activated receptor gamma (PPARg) signaling pathway - cell viability counter screen (AID 743194); details: PPARg-bla HEK293H viability, CellTiter-Glo luminescence, 17 h, co-treated with 50 nM rosiglitazone; series mostly up to 62.6 µM; also: nearly all actives have a fitted effect of over 55% in size; also: potency is read from the fitted curve at half-maximal effect
How it was run: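 Viability was measured as CellTiter-Glo luminescence in GeneBLAzer PPARg UAS-bla HEK293H cells. These cells had been exposed 17 h at 37 C to compounds together with rosiglitazone at 50 nM final, with the beta-lactamase readout taken in the same wells.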

[13] = qHTS assay for small molecule agonists of the antioxidant response element (ARE) signaling pathway (AID 743202; active = well fitted activation curve with a large enough effect in the signal ratio in the repeat runs, not every such curve was filed as active; inconclusive = weak or mixed curves, or effect the other way; inactive = no such curve, though single readings can be large or run the other way; the % refers to the signal ratio; also: potency is read from the fitted curve at half-maximal effect); details: HepG2 ARE-bla reporter, beta-lactamase FRET, 16 h; series mostly up to 73.3 µM
How it was run: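 An ARE-responsive beta-lactamase gene stably integrated in HepG2 cells serves as reporter. After 5 h plating and 16 h compound incubation at 37 C, fluorescence of the B/G FRET substrate was measured.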

[14] = qHTS assay for small molecule activators of the heat shock response signaling pathway - cell viability counter screen (AID 743209); details: HSE-bla HeLa viability, CellTiter-Glo luminescence, 5 h; series mostly up to 62.6 µM; also: nearly all actives have a fitted effect of over 50% in size
How it was run: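 CellSensor HSE-bla HeLa cells, plated overnight at 37 C/5% CO2, were exposed to compounds in DMSO for 5 h at 37 C. Viability was then read in the same wells by CellTiter-Glo luminescence after 30 min at room temperature.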

[15] = qHTS assay for small molecule activators of the heat shock response signaling pathway (AID 743210; active = well fitted activation curve with a large enough effect in the signal ratio in the repeat runs, with a control signal flat, not every such curve was filed as active; inconclusive = weak or mixed curves; the % refers to the signal ratio;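 also: HeLa cells with beta-lactamase reporter driven by heat shock elements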); details: HeLa HSE-bla reporter, beta-lactamase ratio, 5 h; series mostly up to 62.6 µM
How it was run: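 In HSE-bla HeLa cells, 5 h compound incubation (37 C) precedes addition of LiveBLAzer B/G substrate; after 2.5 h at room temperature, fluorescence intensity indicates reporter induction.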

[16] = biological target: Aryl hydrocarbon receptor (Homo sapiens) (UniProt P35869); test: qHTS assay to identify small molecule that activate the aryl hydrocarbon receptor (AhR) signaling pathway (AID 743085); details: HepG2 AhR-luc (HG2L7.5c1), luciferase, 24 h; series mostly up to 70.3 µM; also: nearly all actives have a fitted effect of over 15% in size; also: potency is read from the fitted curve at half-maximal effect;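 as to activation: HG2L7.5c1 human HepG2 liver cells with stably integrated DRE-driven firefly reporter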
Sequence of Aryl hydrocarbon receptor (Homo sapiens) (P35869 whole entry, looked up): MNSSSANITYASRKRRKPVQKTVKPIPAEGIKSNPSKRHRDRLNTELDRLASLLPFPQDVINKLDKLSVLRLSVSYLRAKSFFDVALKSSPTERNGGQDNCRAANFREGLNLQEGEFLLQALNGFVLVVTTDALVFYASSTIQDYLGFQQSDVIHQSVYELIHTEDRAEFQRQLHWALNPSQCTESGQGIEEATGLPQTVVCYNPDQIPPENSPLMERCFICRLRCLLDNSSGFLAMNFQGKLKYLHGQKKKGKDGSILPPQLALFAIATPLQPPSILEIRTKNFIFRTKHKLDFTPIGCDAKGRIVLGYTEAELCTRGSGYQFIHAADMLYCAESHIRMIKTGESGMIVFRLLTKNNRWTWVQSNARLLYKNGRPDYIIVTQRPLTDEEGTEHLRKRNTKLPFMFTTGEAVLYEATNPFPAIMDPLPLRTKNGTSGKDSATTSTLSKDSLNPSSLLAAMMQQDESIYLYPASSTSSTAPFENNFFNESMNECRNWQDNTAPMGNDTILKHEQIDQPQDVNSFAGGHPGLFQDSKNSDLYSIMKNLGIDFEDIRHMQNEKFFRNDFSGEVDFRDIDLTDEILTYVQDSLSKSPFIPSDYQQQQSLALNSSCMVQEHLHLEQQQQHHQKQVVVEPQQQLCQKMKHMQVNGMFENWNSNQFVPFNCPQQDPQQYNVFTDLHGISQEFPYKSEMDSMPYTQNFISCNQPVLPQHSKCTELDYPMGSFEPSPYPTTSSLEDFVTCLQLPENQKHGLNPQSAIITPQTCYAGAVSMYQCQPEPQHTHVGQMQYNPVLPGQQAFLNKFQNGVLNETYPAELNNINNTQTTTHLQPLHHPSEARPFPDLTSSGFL
How it was run: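 A multiplexed format paired cell viability (CellTiter-Fluor fluorescence) with AhR-dependent luciferase output (ONE-Glo luminescence) in the same wells of HepG2 DRE-luc cells after 24 h compound exposure at 37C.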

[17] = biological target: Peroxisome proliferator-activated receptor gamma (Homo sapiens) (UniProt P37231); test: qHTS assay to identify small molecule agonists of the peroxisome proliferator-activated receptor gamma (PPARg) signaling pathway (AID 743094; active = well fitted activation curve with a large enough effect in the signal ratio in the repeat runs, not every such curve was filed as active; inconclusive = weak or mixed curves, or effect the other way; inactive = no such curve, though single readings can be large or run the other way; the % refers to the signal ratio); details: HEK293H PPARg-UAS-bla, beta-lactamase FRET ratio, 17 h; series mostly up to 57 µM
Sequence of Peroxisome proliferator-activated receptor gamma (Homo sapiens) (P37231 whole entry, looked up): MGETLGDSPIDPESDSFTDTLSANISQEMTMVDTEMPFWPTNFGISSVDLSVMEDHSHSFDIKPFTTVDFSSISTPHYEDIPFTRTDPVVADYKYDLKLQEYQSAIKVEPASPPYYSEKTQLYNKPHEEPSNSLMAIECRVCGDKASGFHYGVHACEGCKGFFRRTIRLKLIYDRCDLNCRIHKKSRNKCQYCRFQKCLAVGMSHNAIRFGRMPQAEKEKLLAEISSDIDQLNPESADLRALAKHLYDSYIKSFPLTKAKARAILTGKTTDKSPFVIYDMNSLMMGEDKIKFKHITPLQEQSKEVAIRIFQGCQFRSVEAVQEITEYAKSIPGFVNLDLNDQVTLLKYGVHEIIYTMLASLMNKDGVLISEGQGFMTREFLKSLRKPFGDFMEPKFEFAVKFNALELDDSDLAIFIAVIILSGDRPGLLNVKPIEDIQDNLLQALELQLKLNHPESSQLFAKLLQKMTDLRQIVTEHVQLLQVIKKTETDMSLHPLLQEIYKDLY
How it was run: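 GeneBLAzer PPARg UAS-bla HEK293H cells carrying a stably integrated beta-lactamase reporter were pre-incubated 5 h at 37C, then exposed to compounds in DMSO for 17 h at 37C; LiveBLAzer B/G FRET substrate was added for 1 h at room temperature and fluorescence read.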

[18] = qHTS assay for small molecule agonists of the antioxidant response element (ARE) signaling pathway - cell viability counter screen (AID 743203; calls by dose curve; also: nearly all actives have a fitted effect of over 55% in size); details: ARE-bla HepG2 viability, CellTiter-Glo luminescence, 16 h; series mostly up to 73.3 µM
How it was run: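 CellSensor ARE-bla HepG2 cells, 2,000 per well, rested 5 hrs at 37C/5% CO2, then exposed to compound in DMSO for 16 hrs; viability read as CellTiter-Glo luminescence after 30 min at room temperature, in the reporter wells.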

[19] = biological target: Peroxisome proliferator-activated receptor gamma (Homo sapiens) (UniProt P37231); test: qHTS assay to identify small molecule antagonists of the peroxisome proliferator-activated receptor gamma (PPARg) signaling pathway (AID 743191; calls by dose curve; also: nearly all actives have a fitted effect of over 30% in size); details: HEK293H PPARg-UAS-bla, beta-lactamase ratio, antagonist, 17 h; series mostly up to 62.6 µM
How it was run: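 Beta-lactamase reporter under UAS control in HEK293H PPARg-bla cells; compound treatment 17 h at 37C. Read-out: fluorescence intensity after 1 h room-temperature incubation with LiveBLAzer B/G FRET substrate.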

Measured: Potency

OCCOCCOCCOCCO
inactive: [1] | [2] | [3] | [4] | [5] | [6] | [7] | [8] | [9] | Aromatase (Homo sapiens) | [10] | [11] | [12] | [13] | [14] | [15]

Cc1cc(O)c2c(c1)C(=O)c1cc(O)cc(O)c1C2=O
active: [2] 23.8 µM and 15.4 µM | [9] 29.9 µM and 24.3 µM | Aromatase (Homo sapiens) 23.8 µM and 54.5 µM | [10] 11.9 µM and 24.3 µM | [16] 5.97 µM and 34.4 µM | [13] 4.23 µM
inactive and 30.6 µM (active): [1]
inactive: [3] | [4] | [5] | [8] | [11] | [17] | [12] | [14]

CCCCNC(N)=O
inactive: [1] | [2] | [3] | [5] | [9] | Aromatase (Homo sapiens) | [10] | [11] | [17] | [12] | [13] | [14] | [15]

Cc1ccc(C(=O)O)o1
inactive: [1] | [2] | [3] | [5] | [9] | Aromatase (Homo sapiens) | [10] | [16] | [11] | [17] | [12] | [18] | [14] | [15]

O=C(O)c1ccc([N+](=O)[O-])cc1
inactive: [1] | [2] | [3] | [5] | [9] | Aromatase (Homo sapiens) | [10] | [16] | [11] | [12] | [13] | [18] | [14] | [15]

Clc1ccc(Cl)c(Cl)c1Cl
inactive: [1] | [2] | [3] | [5] | [9] | Aromatase (Homo sapiens) | [10] | [16] | [11] | [17] | [19] | [12] | [13] | [14] | [15]

CS(=O)(=O)Nc1ccc([N+](=O)[O-])cc1Oc1ccccc1
inactive: [1] | [2] | [3] | [5] | [9] | Aromatase (Homo sapiens) | [10] | [16] | [11] | [12] | [14] | [15]

CCCCC(CC)COC(=O)/C=C\C(=O)OCC(CC)CCCC (stereo not given)
inactive: [1] | [2] | [3] | [5] | [9] | Aromatase (Homo sapiens) | [10] | [16] | [11] | [17] | [19] | [12] | [14]

Cc1cc(O)cc(C)c1Cl
inactive: [1] | [2] | [3] | [5] | [9] | Aromatase (Homo sapiens) | [10] | [11] | [17] | [19] | [12] | [13] | [14] | [15]

CCc1ccccc1O
inactive: [1] | [2] | [3] | [4] | [6] | [7] | [8] | [9] | Aromatase (Homo sapiens) | [10] | [16] | [11] | [17] | [19] | [12] | [13] | [18] | [14] | [15]

CC#C[C@]1(O)CC[C@H]2[C@@H]3CCC4=CC(=O)CCC4=C3[C@@H](c3ccc(N(C)C)cc3)C[C@@]21C
active: [1] 9.44 µM and 34.4 µM | [2] 4.73 µM and 24.3 µM | [8] 16.8 µM and 68.6 µM | Aromatase (Homo sapiens) 11.9 µM and 30.6 µM
inactive: [3] | [5] | [6] | [9] | [10] | [11] | [14]

O=C(Oc1ccccc1)c1ccc(O)cc1
inactive: [1] | [2] | [3] | [5] | [9] | Aromatase (Homo sapiens) | [10] | [11] | [17] | [19] | [12] | [13] | [14] | [15]

O=S(=O)(Oc1ccc(Cl)cc1Cl)c1ccccc1
inactive: [1] | [2] | [3] | [4] | [5] | [9] | Aromatase (Homo sapiens) | [10] | [16] | [11] | [17] | [19] | [12] | [13] | [18] | [14] | [15]
active: [6] 7.9 µM [activator] and 55 µM [activator] | [7] 19.7 µM and 30.6 µM

CCCCC(CC)COC(C)=O (stereo not given)
inactive: [1] | [2] | [3] | [5] | [9] | Aromatase (Homo sapiens) | [10] | [16] | [11] | [17] | [19] | [12] | [13] | [14] | [15]

CCCCCCC(C)(C)S
inactive: [1] | [2] | [3] | [5] | [9] | Aromatase (Homo sapiens) | [10] | [16] | [11] | [17] | [12] | [13] | [14] | [15]

CN(C)c1ccc(C(=N)c2ccc(N(C)C)cc2)cc1
inactive: [3] | [6] | [17] | [18] | [14] | [15]
active: [1] 53.8 µM and 26.3 µM | [2] 7.6 µM and 7.4 µM | [4] 37.4 µM [inconclusive] | [9] 30.3 µM and 14.8 µM | [11] 23.4 µM | [12] 23.6 µM
